Assay results reported in PubChem BioAssay (NCATS).
Where “and” joins values, the source holds several entries; their conditions need not be identical. Equal values may be shown once. Records with an inconclusive call do not appear. Calls of active or inactive are those of the source. Unless noted, calls come from the whole dose curve; as a rule, active = well fitted curve in the direction sought with a large enough effect; inconclusive = small, poorly fitted or top-dose-only effect, or another doubt; inactive = no such curve, though single readings can be large; an effect the other way counts as inactive or inconclusive.

Columns and labels:
[1] = qHTS assay for small molecule disruptors of the mitochondrial membrane potential - 1 hr assay (AID 651754; calls by dose curve; note: % is set by controls: 0 for no effect and ±100 for the full control effect; nearly all actives have a fitted effect of over 35% in size)
Outline: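 Mitochondrial potential in living HepG2 cells after 1 hr compound treatment at 37C was read with Mito-MPS dye added for a further 30 min. Red aggregate and green monomer fluorescence were measured; loss of potential leaves dye as cytoplasmic monomers.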

[2] = qHTS assay for small molecule disruptors of the mitochondrial membrane potential - 5 hr assay (AID 651755; calls by dose curve; note: % is set by controls: 0 for no effect and ±100 for the full control effect; nearly all actives have a fitted effect of over 40% in size)
Outline: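 Seed HepG2 overnight, add compound, incubate 5 hr at 37C and 5% CO2, stain 30 min with Mito-MPS, then measure monomer (490/535 nm) and aggregate (540/590 nm) fluorescence.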

[3] = biological target: Tumor necrosis factor (Homo sapiens) (UniProt P01375); assay: qHTS assay to identify small molecules that stimulate Tumor Necrosis Factor-alpha (TNF-alpha) secretion (AID 651757; active = well fitted curve in the direction sought with a large enough effect in the signal ratio; the % refers to the signal ratio; note: 0% is about no effect)
Outline: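 Secreted TNF-alpha quantified by TR-FRET sandwich of two labeled anti-TNF-alpha antibodies, incubated 3 hr at room temperature. Preceded by 17 hr, 37 C compound treatment of THP-1 cells at 3000 cells/well.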

[4] = qHTS assay for environmental chemicals that activate the Aryl hydrocarbon Receptor (AhR) signaling pathway (AID 651777); details: 1A2-DRE human hepatoma cells, luciferase, 24 h; activation: active compounds read high; note: % of control where 0% means no effect; nearly all actives have a fitted effect of over 15% in size
Outline: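 Luminescence read-out: One-Glo added for 30 min at RT after 24 hr compound treatment (37 C, 5% CO2) of human hepatoma cells expressing a DRE/CYP1A2 promoter–luciferase reporter; increased signal indicates AhR activation.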

[5] = biological target: Peroxisome proliferator-activated receptor alpha (Homo sapiens) (UniProt Q07869); assay: qHTS assay for small molecule agonists of the peroxisome proliferator-activated receptor alpha (PPARalpha) signaling pathway (AID 651778); details: PathHunter PPARalpha complementation, chemiluminescence, 6 h; active compounds read high; note: % of control where 0% means no effect
Outline: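 Cells plated at 2,000/well and held overnight at 37 C, 5% CO2, then compound added by pin tool for 6 hr; after PathHunter detection reagent and 60 min at room temperature, chemiluminescence from enzyme complementation was read.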

[6] = biological target: Nuclear receptor ROR-gamma (Homo sapiens) (UniProt P51449); assay: qHTS assay for small molecule antagonists of the retinoid-related orphan receptor gamma (ROR-gamma) signaling pathway (AID 651802);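 note: CHO cells with doxycycline-induced ROR-gamma expression; luciferase reporter luminescence driven by ROR response element; series mostly up to about 92 µM; % is set by controls: 0 for no effect and ±100 for the full control effect; nearly all actives have a fitted effect of over 60% in size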
Outline: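 Luminescence (One-Glo, 30 min RT) measured 16 h after compound addition and doxycycline induction at 37C. Reporter: RORE-luciferase under TET-inducible ROR-gamma in CHO cells.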

[7] = qHTS assay for small molecule agonists of the antioxidant response element (ARE) signaling pathway measured by Nrf2-dependant transcriptional activity (AID 720636; active = well fitted curve in the direction sought with a large enough effect in the repeat runs; an effect the other way counts as inactive or inconclusive;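 note: HepG2 cells with an ARE-driven luciferase reporter; % of control where 0% means no effect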)
Outline: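 HepG2 ARE-luc reporter line, 1% dialyzed FBS; 6 hr attachment at 37 C, compound pinned in, 16 hr at 37 C/5% CO2; ONE-Glo, 30 min RT, luminescence read.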

[8] = qHTS assay for small molecule antagonists of the retinoid-related orphan receptor gamma (ROR-gamma) signaling pathway - cell viability counter screen (AID 720652; active = well fitted curve in the direction sought with a large enough effect in the repeat runs; an effect the other way counts as inactive or inconclusive;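 note: CHO reporter cells with doxycycline-induced ROR-gamma expression; series mostly up to about 92 µM; compound exposure lasted 16 hr before ATP read; % is set by controls: 0 for no effect and ±100 for the full control effect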)
Outline: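 Cytotoxicity counter screen: intracellular ATP (CellTiter-Glo luminescence) measured in the doxycycline-induced CHO RORE-luciferase reporter line after 16 hr compound exposure at 37 C, 5% CO2.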

[9] = qHTS assay for small molecule agonists of the antioxidant response element (ARE) signaling pathway measured by Nrf2-dependant transcriptional activity - cell viability counter screen (AID 720653; active = well fitted curve in the direction sought with a large enough effect in the repeat runs; an effect the other way counts as inactive or inconclusive; note: % is set by controls: 0 for no effect and ±100 for the full control effect); details: ARE-bla HepG2 viability, CellTiter-Glo ATP luminescence, 16 h; active compounds read low
Outline: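 ARE-bla HepG2 cells (2,000/well) rested 5 hrs at 37C/5% CO2, then exposed to compounds in DMSO for 16 hrs. Viability was read in the same wells as intracellular ATP by luminescence, 30 min at room temperature after reagent addition.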

[10] = qHTS assay for cell viability of the p53RE-bla HCT-116 cell line (AID 743292); note: % is set by controls: 0 for no effect and ±100 for the full control effect; nearly all actives have a fitted effect of over 55% in size
Outline: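 Luminescent ATP quantitation (CellTiter-Glo) served as the viability read-out; reagent was added after 16 h compound exposure at 37 C and read after 30 min at room temperature. Cells: p53RE-bla HCT-116, 4,000 per well.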

[11] = biological target: Nuclear receptor subfamily 1 group I member 2 (Rattus norvegicus) (UniProt Q9R1A7); assay: qHTS assay for small molecule activators of the rat pregnane X receptor (rPXR) signaling pathway (AID 651751; call rule not given here; note: 0% is about no effect); details: rPXR reporter cells, luciferase (One-Glo), 24 h
[12] = qHTS assay for small molecule activators of the human pregnane X receptor (PXR) signaling pathway (AID 720659; call rule not given here; note: 0% is about no effect)
[13] = qHTS assay for cell viability of HEK293 cells (AID 743288); details: ATP luminescence (CellTiter-Glo), 18 h, active compounds read low; note: % is set by controls: 0 for no effect and ±100 for the full control effect; nearly all actives have a fitted effect of over 50% in size
Outline: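 Steps: plate 2,000 parental HEK293 cells per well; incubate ≥5 h, 37 C; add compounds in DMSO; incubate 18 h, 37 C; add CellTiter-Glo; wait 30 min at room temperature; read luminescence.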

Sequence of Nuclear receptor ROR-gamma (Homo sapiens) (P51449 whole entry, looked up): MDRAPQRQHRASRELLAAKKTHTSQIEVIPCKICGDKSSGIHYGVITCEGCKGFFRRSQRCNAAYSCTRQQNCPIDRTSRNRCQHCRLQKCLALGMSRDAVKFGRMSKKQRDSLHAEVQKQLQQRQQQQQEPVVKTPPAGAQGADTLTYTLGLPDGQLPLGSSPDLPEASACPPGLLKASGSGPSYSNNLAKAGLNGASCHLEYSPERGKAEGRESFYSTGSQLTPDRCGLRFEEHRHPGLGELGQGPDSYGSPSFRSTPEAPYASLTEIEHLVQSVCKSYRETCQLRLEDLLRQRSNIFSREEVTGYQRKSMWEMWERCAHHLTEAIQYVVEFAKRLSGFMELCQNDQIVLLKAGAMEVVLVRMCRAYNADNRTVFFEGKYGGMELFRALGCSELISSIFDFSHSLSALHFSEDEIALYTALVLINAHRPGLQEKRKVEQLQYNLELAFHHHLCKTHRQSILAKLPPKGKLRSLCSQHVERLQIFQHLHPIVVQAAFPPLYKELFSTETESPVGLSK
Sequence of Nuclear receptor subfamily 1 group I member 2 (Rattus norvegicus) (Q9R1A7 whole entry, looked up): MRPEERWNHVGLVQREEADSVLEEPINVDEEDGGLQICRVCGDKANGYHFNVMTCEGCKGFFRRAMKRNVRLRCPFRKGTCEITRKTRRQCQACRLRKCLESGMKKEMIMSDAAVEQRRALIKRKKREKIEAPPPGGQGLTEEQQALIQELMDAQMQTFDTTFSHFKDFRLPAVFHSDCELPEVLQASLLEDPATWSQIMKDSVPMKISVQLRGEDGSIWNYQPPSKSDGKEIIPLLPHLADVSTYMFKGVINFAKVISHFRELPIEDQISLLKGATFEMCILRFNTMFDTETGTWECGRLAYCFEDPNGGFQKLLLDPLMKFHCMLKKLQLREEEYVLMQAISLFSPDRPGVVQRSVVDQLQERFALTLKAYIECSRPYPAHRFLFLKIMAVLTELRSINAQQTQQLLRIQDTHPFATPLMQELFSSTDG
Sequence of Peroxisome proliferator-activated receptor alpha (Homo sapiens) (Q07869 whole entry, looked up): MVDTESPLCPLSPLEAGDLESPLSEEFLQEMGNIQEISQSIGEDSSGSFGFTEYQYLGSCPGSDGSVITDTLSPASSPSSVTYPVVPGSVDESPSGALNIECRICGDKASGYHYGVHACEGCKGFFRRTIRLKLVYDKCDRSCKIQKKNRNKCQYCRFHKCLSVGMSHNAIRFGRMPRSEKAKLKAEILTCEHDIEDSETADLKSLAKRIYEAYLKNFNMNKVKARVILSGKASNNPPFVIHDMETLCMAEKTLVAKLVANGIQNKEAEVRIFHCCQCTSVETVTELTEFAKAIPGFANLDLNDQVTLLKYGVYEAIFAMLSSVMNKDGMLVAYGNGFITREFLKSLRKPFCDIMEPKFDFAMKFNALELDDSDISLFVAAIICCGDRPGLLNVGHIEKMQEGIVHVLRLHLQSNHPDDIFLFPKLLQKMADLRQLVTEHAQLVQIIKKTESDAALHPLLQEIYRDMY
Sequence of Tumor necrosis factor (Homo sapiens) (P01375 whole entry, looked up): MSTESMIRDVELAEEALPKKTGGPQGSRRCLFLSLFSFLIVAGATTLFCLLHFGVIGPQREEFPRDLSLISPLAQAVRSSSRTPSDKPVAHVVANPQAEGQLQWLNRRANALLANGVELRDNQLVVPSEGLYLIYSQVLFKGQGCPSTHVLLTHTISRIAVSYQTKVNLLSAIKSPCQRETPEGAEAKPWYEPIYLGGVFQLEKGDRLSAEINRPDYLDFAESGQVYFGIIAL

Cc1ccc(Cl)cc1N
inactive: Potency [1] | Potency [2] | Potency [3] | activation [4] -0.729% | max response [5] -6.36% | Potency [6] | outcome [7] | Potency [8] | max response [9] 6.01% | Potency [10] | max response [11] 0.767% | outcome [12]

Cc1cccc(C(=O)O)c1
inactive: Potency [1] | Potency [2] | Potency [3] | activation [4] 0.807% | max response [5] -3.59% | Potency [6] | outcome [7] | Potency [8] | max response [9] -0.706% | max response [13] 2.24% | Potency [10] | max response [11] -5.92% | outcome [12]

OC(CCl)CCl
inactive: Potency [1] | Potency [2] | Potency [3] | activation [4] 0.26% | max response [5] -0.528% | Potency [6] | outcome [7] | Potency [8] | max response [13] 5.53% | max response [11] 0.333% | outcome [12]

CCCCC(=O)N(C)C
inactive: Potency [1] | Potency [2] | Potency [3] | activation [4] 1.62% | max response [5] -3.71% | Potency [6] | outcome [7] | Potency [8] | max response [9] -1.17% | max response [13] -5.96% | Potency [10] | max response [11] -1.49% | outcome [12]

CC(=O)OCc1ccco1
inactive: Potency [1] | Potency [2] | Potency [3] | activation [4] 1.48% | max response [5] -0.503% | Potency [6] | outcome [7] | max response [9] -8.3% | Potency [10] | max response [11] -1.61% | outcome [12]

C/C=C1\CC2C=CC1C2 (stereo not drawn)
inactive: Potency [1] | Potency [2] | Potency [3] | activation [4] -0.171% | max response [5] -5.32% | Potency [6] | outcome [7] | Potency [8] | max response [9] -2.33% | max response [13] 9.62% | Potency [10] | max response [11] 0.0305% | outcome [12]

O=C(O)c1cccc([N+](=O)[O-])c1
inactive: Potency [1] | Potency [2] | Potency [3] | activation [4] 0.347% and -2.14% | max response [5] -2.18% and -2.21% | Potency [6] | outcome [7] | max response [9] 20.3% and -7.83% | max response [13] 4.89% and -8.68% | Potency [10] | max response [11] -0.759% and -3.01% | outcome [12]

O=C(Cl)c1c(Cl)cccc1Cl
inactive: Potency [1] | Potency [2] | Potency [3] | activation [4] -1.9% | max response [5] -3.46% | Potency [6] | outcome [7] | Potency [8] | max response [13] 0.0079% | Potency [10] | max response [11] -2.88% | outcome [12]

O=[N+]([O-])c1cc(C(F)(F)F)ccc1Cl
inactive: Potency [1] | Potency [2] | Potency [3] | activation [4] 1.14% | max response [5] 0.399% | Potency [6] | outcome [7] | Potency [8] | max response [13] -0.584% | Potency [10] | max response [11] 0.829% | outcome [12]

C(=C/c1ccccc1)/c1ccccc1
inactive: Potency [1] | Potency [2] | Potency [3] | activation [4] 1.55% | max response [5] 5.49% | Potency [6] | outcome [7] | max response [9] 5.32% | max response [13] -10.3% | Potency [10] | max response [11] 0.267% | outcome [12]

CCNc1ccccc1
inactive: Potency [1] | Potency [2] | Potency [3] | activation [4] 0.398% | max response [5] -1.14% | Potency [6] | outcome [7] | max response [9] -0.56% | max response [13] -1.34% | Potency [10] | max response [11] -2.55% | outcome [12]

Cc1nc2ccc(Cl)cc2[nH]1
inactive: Potency [1] | Potency [2] | Potency [3] | activation [4] 3.58% | max response [5] -1.28% | Potency [6] | outcome [7] | Potency [8] | max response [13] 5.07% | max response [11] -1.68% | outcome [12]

ClCCl
inactive: Potency [1] | Potency [2] | Potency [3] | activation [4] 0.008% | max response [5] -6.14% | Potency [6] | outcome [7] | Potency [8] | max response [9] 8.53% | max response [13] -3.33% | Potency [10] | max response [11] 1.89% | outcome [12]

CNC(=O)c1ccccc1
inactive: Potency [1] | Potency [2] | Potency [3] | activation [4] -0.192% | max response [5] -1.17% | Potency [6] | outcome [7] | Potency [8] | max response [9] -3.92% | max response [13] 8.06% | Potency [10] | max response [11] -4.07% | outcome [12]

C=CC(=O)OCCCC
inactive: Potency [1] | Potency [2] | Potency [3] | activation [4] 0.108% | max response [5] 0.0985% | Potency [6] | outcome [7] | max response [9] -3.72% | max response [13] -0.0822% | Potency [10] | max response [11] 6.31% | outcome [12]

FC(F)(F)c1cccc(Cl)c1
inactive: Potency [1] | Potency [2] | Potency [3] | activation [4] -0.497% | max response [5] -9.21% | Potency [6] | outcome [7] | max response [13] -5.31% | Potency [10] | max response [11] -6.22% | outcome [12]
